Assay outcomes as filed in PubChem BioAssay.
PKA-R2B activ: activators of PKA-R2B holoenzyme, primary screen, biochemical, fluorescence polarization, Cy5-IP20, human; cAMP-dependent protein kinase catalytic subunit beta (Homo sapiens) + cAMP-dependent …; PKA-R2B holoenzyme dissociation; R2B truncated from residue 108, S112A mutant; 0% DMSO only, 100% 113 µM cGMP; activation, % at 11.4 µM; hit rate 0.079% among 340,000;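 active = activation above a cutoff set at the mean over all compounds plus 3 SD, cut at about 18% in these data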;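 also: higher means more holoenzyme dissociation and a rise in polarization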
PG9 binder: binders of HIV-1 gp120 antibody PG9, primary screen, biochemical, TR-FRET | HIV-1 gp120 / PG9 antibody interaction | TR-FRET gp120-PG9 antibody binding | inhibition, % at 6.7 µM | hit rate 0.43% among 360,000 | AID 624416, 2012; in the data active = inhibition above about 8.5%
PKA-R1A act: activators of PKA-R1A holoenzyme, primary screen, biochemical, fluorescence polarization, Cy5-IP20, bovine R1A, mouse PKAc. cAMP-dependent protein kinase type I-alpha regulatory subunit (Bos taurus) + …. PKA-R1A dissociation; scaled: DMSO 0%, 113 µM cGMP 100%. activation, % at 11.4 µM. hit rate 0.083% among 340,000. AID 504707, 2011;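 active = percent activation above the mean of all tested compounds plus 3 SD, cut at about 19% in these data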;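 also: higher means more PKAc released from R1A so a rise in polarization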
Rev-erbA mod: modulators of Rev-erb alpha DNA binding, primary screen, biochemical, FITC-DNA, fluorescence polarization, uHTS; Rev-erbα–FITC-DNA binding, 90 min; activity, % at 10 µM; hit rate 0.79% among 370,000; AID 1259318, 2017;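 active = activity above about 14%, limit read from the data; passing the limit was not always enough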;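 also: 0% = DMSO wells with 35 nM protein and 100% = DMSO wells with 750 nM protein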
Target sequence (P20393 whole entry, looked up): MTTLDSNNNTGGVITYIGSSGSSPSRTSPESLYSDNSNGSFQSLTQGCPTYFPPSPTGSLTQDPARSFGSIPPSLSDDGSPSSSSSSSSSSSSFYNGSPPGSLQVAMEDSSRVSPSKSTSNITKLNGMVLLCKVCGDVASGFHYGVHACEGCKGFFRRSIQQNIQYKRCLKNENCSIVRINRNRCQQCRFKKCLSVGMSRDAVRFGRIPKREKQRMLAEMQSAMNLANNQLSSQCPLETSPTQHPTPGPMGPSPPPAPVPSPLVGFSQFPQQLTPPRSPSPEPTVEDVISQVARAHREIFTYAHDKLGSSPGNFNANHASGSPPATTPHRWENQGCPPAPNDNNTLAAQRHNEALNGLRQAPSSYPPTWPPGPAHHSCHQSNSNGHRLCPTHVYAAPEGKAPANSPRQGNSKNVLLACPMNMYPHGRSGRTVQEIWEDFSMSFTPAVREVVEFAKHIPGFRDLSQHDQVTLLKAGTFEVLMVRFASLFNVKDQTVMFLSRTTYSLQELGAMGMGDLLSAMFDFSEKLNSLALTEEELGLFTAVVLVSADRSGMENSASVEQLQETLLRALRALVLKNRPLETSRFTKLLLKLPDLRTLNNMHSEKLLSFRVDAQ
Rev-erbA confirm: modulators of Rev-erb alpha DNA binding, confirmation, biochemical, FITC-DNA, fluorescence polarization, single point; shares compounds with Rev-erbA mod; 90 min; activation, % at 25 µM; hit rate 61% among 3,000;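 active = activation at or above a set limit, or at least 3 SD above the negative control mean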;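 also: 0% = 35 nM protein with DMSO and 100% = 750 nM protein high control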
RORg DNA counter: modulation of RORgamma DNA binding, dose response, counter-screen for Rev-erb alpha modulator project, biochemical, fluorescence polarization, FITC-DNA; shares compounds with Rev-erbA mod; purified RORgamma protein-FITC-DNA binding; IC50, µM; hit rate 8% among 910; AID 1259320, 2017;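 active = Compounds whose fitted half-maximal concentration for disrupting protein-DNA binding is below 10 micromolar; the record names Rev-erb in its text, so the target is in doubt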
Starred values were filed as active, the others as inactive; i = inactive; . = not tested or not shown. Rows were chosen to be rich in hits. Some 1.2% of all compounds tested hit in one or more screens of this group.

SMILES	PKA-R2B activ	PG9 binder	PKA-R1A act	Rev-erbA mod	Rev-erbA confirm	others
COc1ccccc1C1CC(=O)NC(C)=C1C(=O)OC(C)C (stereo not given)	0.5	-0.4	-0.9	22.1*	2.0
O=C(CCCn1c(=S)[nH]c2cc3c(cc2c1=O)OCO3)NCCc1ccccc1Cl	2.1	4.8	-14.0	27.5*	22.1*
Cc1ccc2c(n1)sc1c(-c3ccccc3)c(C#N)c(N)nc12	-2.9	0.5	-1.4	49.0*	38.0*	RORg DNA counter=>40
O=C(Nc1ccc(F)cc1)c1sc2cc(C(F)(F)F)cnc2c1-c1cccs1	-1.6	-13.1	-2.8	49.3*	21.1*
CN1c2ccccc2Sc2ccc(CC(=O)O)cc21	.	.	.	0.3	.
COc1ccc(CCn2c3c(c(=O)[nH]c2=O)C(NC(=O)c2cccs2)(C(F)(F)F)C(=O)N3)cc1OC (stereo not given)	-10.8	-0.5	0.1	-0.4	.
C1CCN2C[C@@H]3C[C@H](CN4CCCC[C@@H]34)[C@H]2C1	.	.	.	-2.6	.
O=C(CSc1nnc2scc(-c3ccccc3)n12)Nc1nsc(-c2ccccc2)n1	-2.0	.	-2.3	43.5*	38.6*	RORg DNA counter=>40
COc1ccc(C(=O)CSc2nnc(-c3ccccc3)n2-c2ccc(Cl)cc2)cc1	.	.	.	12.9	.
CCOc1cc(C=O)c(Br)cc1OC1CCCC1	2.0	2.8	-1.2	21.7*	11.5
CC(C)CNc1nnnc2c1sc1nc(N3CCOCC3)c3c(c12)CC(C)(C)SC3	-2.0	0.7	-11.5	-5.0	.
CCOc1ccc(C(CC(=O)O)NC(=O)c2sc3ccccc3c2Cl)cc1 (stereo not given)	-1.9	7.8	5.4	4.8	.
C/C(=N/NC(=O)CSc1nnc(SCc2ccc(C)cc2)s1)c1cccc(O)c1	.	.	.	-6.0	.
Cc1cc(C(=O)N(C)CC(=O)Nc2ccc(Cl)c(C(F)(F)F)c2)no1	-19.7	1.1	-1.3	-1.0	.
CN(C)c1nc(-c2cccnc2)nc(-c2ccccc2)c1C#N	3.2	-2.2	-2.0	36.9*	29.5*	RORg DNA counter=>40
COc1ccc(C2C(C(=O)c3cccs3)=C(O)C(=O)N2c2nnc(C)s2)cc1OC (stereo not given)	-2.3	.	7.6	.	.
CCOc1ccccc1NC(=O)c1sc2nc(C)nc(N3CCOCC3)c2c1C	-3.3	-0.5	-1.0	40.8*	7.0
CCOC(=O)c1c(-c2ccccc2)csc1NC(=O)c1cc(S(=O)(=O)N2CCOCC2)ccc1C	5.3	-0.5	-10.5	33.6*	49.4*	RORg DNA counter=>40
COc1ccc(C)cc1NC(=O)c1sc2ncnc(N3CCN(c4ccccn4)CC3)c2c1C	-5.8	-0.8	0.2	37.4*	2.6
Cc1ccc2nc(-c3ccc(NC(=O)CCS(=O)(=O)c4ccccc4)cc3)sc2c1	2.7	-0.5	5.5	18.7*	22.8*
Cc1ccc(NC(=O)C2CCCN2S(=O)(=O)c2cccnc2)c(C)c1 (stereo not given)	.	.	.	-7.1	.
COc1cccc(-n2c(O)c(C=NCc3ccccn3)c3ccccc3c2=O)c1	11.5	2.2	0.7	1.8	.
Nc1ccc2cc3ccc(N)cc3nc2c1	.	.	.	28.1*	27.1*	RORg DNA counter=>40
Cn1c(=O)c(NCCc2ccccc2)c2c3c(cccc31)C(=O)c1ccccc1-2	8.3	4.5	0.6	97.0*	68.9*	RORg DNA counter=>40
Cc1ccc(C(=O)CNc2cccc([N+](=O)[O-])c2)cc1	6.3	-3.3	4.0	14.6*	-1.6
SMILES	PKA-R2B activ	PG9 binder	PKA-R1A act	Rev-erbA mod	Rev-erbA confirm	others
Cc1[nH]c2ccccc2c1/C=N/Nc1ccc([N+](=O)[O-])cc1	-4.2	-1.2	-2.8	21.8*	16.0
CSc1ccccc1C(=O)OCC(=O)N1CCCCCC1	1.3	1.1	-2.2	-7.8	.
CC1(Cc2cccc(F)c2)C(=O)Nc2ccc(OC(F)(F)F)cc21 (stereo not given)	.	-0.2	.	16.3*	14.7*
COc1ccc(-n2c(SCC(=O)C(C)(C)C)nc3ccsc3c2=O)cc1	7.0	3.2	-6.4	20.8*	19.9*
CC(=O)N1CCc2cc(N=NC3=C(O)CC(C)(C)CC3=O)ccc21	3.9	-3.0	1.2	20.0*	20.2*
O=Cc1nc(Nc2cc(F)cc(F)c2)nc(NC2CCCC2)n1	.	.	.	3.2	.
O=C(Cn1c(=O)c(=O)n(Cc2ccccc2)c2ccc(Cl)cc21)Nc1ccc(F)cc1F	-11.3	-1.9	-4.6	28.6*	11.6
O=C(CCn1c(=S)[nH]c2cc3c(cc2c1=O)OCO3)NCCc1ccccc1Cl	4.3	-0.9	1.1	23.2*	13.3*
Cc1cc(C(C)c2ccccc2)c(O)c(CN2CCOCC2)c1C (stereo not given)	-7.3	-0.1	-5.9	32.8*	43.2*	RORg DNA counter=>40
Cn1cc(Cl)c(C(=O)Nc2nc3ccc(Cl)cc3s2)n1	-14.7	8.3	0.8	83.2*	24.6*
C=CCOc1ccc(/C(O)=C2\C(=O)C(=O)N(CCN(C)C)C2c2cccs2)cc1 (stereo not given)	-8.4	-0.8	-7.8	29.4*	34.9*	RORg DNA counter=>40
COC(=O)c1ccc(Cn2ccc3ccc(-c4ccc5ccn(Cc6ccccc6)c5c4)cc32)cc1	.	.	.	-3.8	.
COC(=O)C1CCN(C(=O)c2cc3c(=O)n4cccc(C)c4nc3n2Cc2ccccc2)CC1	2.9	-3.4	3.4	39.5*	23.4*
N#Cc1cccc(NC(=O)COC(=O)c2ccccc2Sc2ccccc2C#N)c1	1.3	-2.4	3.7	36.7*	20.5*
O=C(CSc1ccc(-c2nc3ccccc3[nH]2)cn1)Nc1ccc(S(=O)(=O)N2CCCC2)cc1	-4.2	-1.2	-1.9	-0.5	.
COc1ccc2oc(C(=O)OCC(=O)/C(C#N)=C(\C)N)c(C)c2c1	-11.8	-0.3	-4.7	19.5*	13.6
O=C(C1CCCN(S(=O)(=O)c2cccs2)C1)N1CCN(Cc2ccccc2)CC1 (stereo not given)	.	.	.	8.5	.
N#Cc1c(-c2ccccc2)cc(C2CC2)nc1SCC(=O)c1cccs1	-7.0	0.0	2.1	19.0*	29.5*
O=C(NC1CCc2ccccc21)c1cc(-c2ccc(Cl)cc2)nc2ccccc12 (stereo not given)	.	.	.	1.1	.
O=C(Nc1ccon1)c1sc2cc(Cl)ccc2c1Cl	1.0	-1.9	-7.6	24.9*	14.6
Cc1cc(O)c2c(CN3CCN(Cc4ccccc4)CC3)cc(=O)oc2c1	5.9	-2.7	10.0	-2.5	.
